Test results published in ChEMBL document CHEMBL1961873, “Compounds: GSK PKIS; Assays: Nanosyn kinase panel” (2012).

Assays:
[1] = tested on: Tyrosine-protein kinase ABL1 (Homo sapiens), P00519 [T315I]; conditions: at 1 µM
[2] = tested on: Tyrosine-protein kinase ABL1 (Homo sapiens), P00519 [Y253F]; conditions: at 0.1 µM
[3] = tested on: Tyrosine-protein kinase ABL1 (Homo sapiens), P00519 [Y253F]; conditions: at 1 µM
[4] = target: Tyrosine-protein kinase ABL1 (Homo sapiens) (UniProt P00519); conditions: at 0.1 µM
[5] = target: Tyrosine-protein kinase ABL1 (Homo sapiens) (UniProt P00519); conditions: at 1 µM
[6] = target: ALK tyrosine kinase receptor (Homo sapiens) (UniProt Q9UM73); conditions: at 0.1 µM
[7] = target: ALK tyrosine kinase receptor (Homo sapiens) (UniProt Q9UM73); conditions: at 1 µM
[8] = target: Tyrosine-protein kinase ABL2 (Homo sapiens) (UniProt P42684); conditions: at 0.1 µM
[9] = target: Tyrosine-protein kinase ABL2 (Homo sapiens) (UniProt P42684); conditions: at 1 µM
[10] = target: Tyrosine-protein kinase receptor UFO (Homo sapiens) (UniProt P30530); conditions: at 0.1 µM
[11] = target: Tyrosine-protein kinase receptor UFO (Homo sapiens) (UniProt P30530); conditions: at 1 µM
[12] = target: Tyrosine-protein kinase Blk (Homo sapiens) (UniProt P51451); conditions: at 0.1 µM
[13] = target: Tyrosine-protein kinase Blk (Homo sapiens) (UniProt P51451); conditions: at 1 µM
[14] = target: T1, Cytoplasmic tyrosine-protein kinase BMX (Homo sapiens) (UniProt P51813); conditions: at 0.1 µM
T1 sequence (whole entry): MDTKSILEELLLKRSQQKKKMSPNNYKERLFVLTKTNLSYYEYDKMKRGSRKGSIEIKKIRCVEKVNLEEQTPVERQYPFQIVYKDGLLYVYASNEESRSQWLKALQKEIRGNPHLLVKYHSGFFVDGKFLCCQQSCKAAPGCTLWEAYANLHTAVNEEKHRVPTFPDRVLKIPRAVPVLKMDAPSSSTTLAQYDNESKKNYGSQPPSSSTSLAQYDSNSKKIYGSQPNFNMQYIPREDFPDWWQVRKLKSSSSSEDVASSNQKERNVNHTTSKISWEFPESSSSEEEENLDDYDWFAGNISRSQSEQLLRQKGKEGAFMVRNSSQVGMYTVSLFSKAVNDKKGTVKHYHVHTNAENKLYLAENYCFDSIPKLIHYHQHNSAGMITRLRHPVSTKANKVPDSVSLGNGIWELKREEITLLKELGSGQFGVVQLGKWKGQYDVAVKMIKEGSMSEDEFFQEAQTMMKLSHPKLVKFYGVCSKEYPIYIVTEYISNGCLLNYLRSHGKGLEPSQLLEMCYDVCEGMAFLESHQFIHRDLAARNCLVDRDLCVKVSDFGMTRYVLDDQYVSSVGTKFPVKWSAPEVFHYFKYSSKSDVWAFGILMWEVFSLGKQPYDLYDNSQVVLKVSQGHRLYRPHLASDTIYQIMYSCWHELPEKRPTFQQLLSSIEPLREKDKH

[15] = target: T1, Cytoplasmic tyrosine-protein kinase BMX (Homo sapiens); conditions: at 1 µM
[16] = target: Protein-tyrosine kinase 6 (Homo sapiens) (UniProt Q13882); conditions: at 0.1 µM
[17] = target: Protein-tyrosine kinase 6 (Homo sapiens) (UniProt Q13882); conditions: at 1 µM
[18] = target: Tyrosine-protein kinase BTK (Homo sapiens) (UniProt Q06187); conditions: at 0.1 µM
[19] = target: Tyrosine-protein kinase BTK (Homo sapiens) (UniProt Q06187); conditions: at 1 µM
[20] = target: Tyrosine-protein kinase CSK (Homo sapiens) (UniProt P41240); conditions: at 0.1 µM;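 further: value given is the averaged percent inhibition of CSK kinase activity, from the GSK PKIS kinase inhibitor set screening panel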
Tyrosine-protein kinase CSK (Homo sapiens), sequence (P41240 2-450 limits assumed): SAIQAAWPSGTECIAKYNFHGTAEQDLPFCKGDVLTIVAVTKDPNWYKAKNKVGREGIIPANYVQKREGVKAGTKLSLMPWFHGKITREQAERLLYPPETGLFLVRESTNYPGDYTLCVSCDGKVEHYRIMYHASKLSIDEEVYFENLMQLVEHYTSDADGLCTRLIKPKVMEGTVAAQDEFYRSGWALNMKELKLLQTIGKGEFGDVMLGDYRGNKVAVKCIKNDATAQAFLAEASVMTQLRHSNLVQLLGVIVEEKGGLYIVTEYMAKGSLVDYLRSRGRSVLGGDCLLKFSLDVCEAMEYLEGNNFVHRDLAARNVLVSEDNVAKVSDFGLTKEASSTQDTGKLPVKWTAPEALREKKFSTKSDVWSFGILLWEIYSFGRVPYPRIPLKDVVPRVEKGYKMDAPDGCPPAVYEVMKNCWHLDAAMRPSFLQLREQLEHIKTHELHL

Protein-tyrosine kinase 6 (Homo sapiens), sequence (Q13882 whole entry, looked up): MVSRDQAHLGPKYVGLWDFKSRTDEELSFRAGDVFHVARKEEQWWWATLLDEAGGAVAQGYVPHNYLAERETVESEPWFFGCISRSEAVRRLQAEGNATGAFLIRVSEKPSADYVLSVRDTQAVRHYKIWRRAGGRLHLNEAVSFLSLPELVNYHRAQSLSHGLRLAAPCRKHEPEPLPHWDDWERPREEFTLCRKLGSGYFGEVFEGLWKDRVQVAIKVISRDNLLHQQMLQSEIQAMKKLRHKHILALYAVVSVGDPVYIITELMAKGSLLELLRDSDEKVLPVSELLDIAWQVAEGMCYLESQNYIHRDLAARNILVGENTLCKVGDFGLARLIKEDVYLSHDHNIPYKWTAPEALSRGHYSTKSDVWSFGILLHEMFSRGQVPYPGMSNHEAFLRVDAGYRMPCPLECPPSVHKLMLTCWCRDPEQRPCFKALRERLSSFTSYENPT
Tyrosine-protein kinase BTK (Homo sapiens), sequence (Q06187 whole entry): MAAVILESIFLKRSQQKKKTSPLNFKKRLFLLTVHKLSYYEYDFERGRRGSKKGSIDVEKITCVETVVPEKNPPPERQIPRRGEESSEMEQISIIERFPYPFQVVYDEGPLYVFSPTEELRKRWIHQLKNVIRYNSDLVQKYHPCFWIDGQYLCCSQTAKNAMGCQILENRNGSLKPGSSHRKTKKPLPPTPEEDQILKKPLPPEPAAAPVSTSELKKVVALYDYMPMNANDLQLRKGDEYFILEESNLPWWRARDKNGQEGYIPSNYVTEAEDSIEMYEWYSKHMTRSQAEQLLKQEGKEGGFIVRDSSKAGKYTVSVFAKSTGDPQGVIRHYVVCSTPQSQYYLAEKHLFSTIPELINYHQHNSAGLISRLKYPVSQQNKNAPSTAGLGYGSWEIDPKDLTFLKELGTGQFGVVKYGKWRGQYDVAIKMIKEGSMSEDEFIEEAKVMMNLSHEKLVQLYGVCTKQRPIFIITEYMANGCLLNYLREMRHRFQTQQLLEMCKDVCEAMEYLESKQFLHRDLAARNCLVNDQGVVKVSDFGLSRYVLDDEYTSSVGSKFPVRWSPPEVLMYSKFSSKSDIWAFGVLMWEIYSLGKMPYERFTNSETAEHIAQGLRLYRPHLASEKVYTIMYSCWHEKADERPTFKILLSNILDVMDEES
Tyrosine-protein kinase Blk (Homo sapiens), sequence (P51451 2-505 limits assumed): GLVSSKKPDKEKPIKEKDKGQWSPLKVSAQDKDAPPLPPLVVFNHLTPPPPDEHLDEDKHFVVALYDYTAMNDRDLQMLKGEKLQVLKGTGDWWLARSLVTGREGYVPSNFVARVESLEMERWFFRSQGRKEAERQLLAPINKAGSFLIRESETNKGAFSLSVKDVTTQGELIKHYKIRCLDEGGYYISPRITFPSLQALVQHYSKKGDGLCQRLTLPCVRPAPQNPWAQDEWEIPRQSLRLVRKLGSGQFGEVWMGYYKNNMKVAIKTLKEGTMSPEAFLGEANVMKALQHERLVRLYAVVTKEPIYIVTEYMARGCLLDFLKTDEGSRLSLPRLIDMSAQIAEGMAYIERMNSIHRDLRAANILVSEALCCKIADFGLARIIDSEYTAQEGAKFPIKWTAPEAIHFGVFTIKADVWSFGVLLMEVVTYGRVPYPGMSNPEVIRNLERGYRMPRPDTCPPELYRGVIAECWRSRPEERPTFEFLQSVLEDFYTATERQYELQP
ALK tyrosine kinase receptor (Homo sapiens), sequence (Q9UM73 19-1620 limits assumed): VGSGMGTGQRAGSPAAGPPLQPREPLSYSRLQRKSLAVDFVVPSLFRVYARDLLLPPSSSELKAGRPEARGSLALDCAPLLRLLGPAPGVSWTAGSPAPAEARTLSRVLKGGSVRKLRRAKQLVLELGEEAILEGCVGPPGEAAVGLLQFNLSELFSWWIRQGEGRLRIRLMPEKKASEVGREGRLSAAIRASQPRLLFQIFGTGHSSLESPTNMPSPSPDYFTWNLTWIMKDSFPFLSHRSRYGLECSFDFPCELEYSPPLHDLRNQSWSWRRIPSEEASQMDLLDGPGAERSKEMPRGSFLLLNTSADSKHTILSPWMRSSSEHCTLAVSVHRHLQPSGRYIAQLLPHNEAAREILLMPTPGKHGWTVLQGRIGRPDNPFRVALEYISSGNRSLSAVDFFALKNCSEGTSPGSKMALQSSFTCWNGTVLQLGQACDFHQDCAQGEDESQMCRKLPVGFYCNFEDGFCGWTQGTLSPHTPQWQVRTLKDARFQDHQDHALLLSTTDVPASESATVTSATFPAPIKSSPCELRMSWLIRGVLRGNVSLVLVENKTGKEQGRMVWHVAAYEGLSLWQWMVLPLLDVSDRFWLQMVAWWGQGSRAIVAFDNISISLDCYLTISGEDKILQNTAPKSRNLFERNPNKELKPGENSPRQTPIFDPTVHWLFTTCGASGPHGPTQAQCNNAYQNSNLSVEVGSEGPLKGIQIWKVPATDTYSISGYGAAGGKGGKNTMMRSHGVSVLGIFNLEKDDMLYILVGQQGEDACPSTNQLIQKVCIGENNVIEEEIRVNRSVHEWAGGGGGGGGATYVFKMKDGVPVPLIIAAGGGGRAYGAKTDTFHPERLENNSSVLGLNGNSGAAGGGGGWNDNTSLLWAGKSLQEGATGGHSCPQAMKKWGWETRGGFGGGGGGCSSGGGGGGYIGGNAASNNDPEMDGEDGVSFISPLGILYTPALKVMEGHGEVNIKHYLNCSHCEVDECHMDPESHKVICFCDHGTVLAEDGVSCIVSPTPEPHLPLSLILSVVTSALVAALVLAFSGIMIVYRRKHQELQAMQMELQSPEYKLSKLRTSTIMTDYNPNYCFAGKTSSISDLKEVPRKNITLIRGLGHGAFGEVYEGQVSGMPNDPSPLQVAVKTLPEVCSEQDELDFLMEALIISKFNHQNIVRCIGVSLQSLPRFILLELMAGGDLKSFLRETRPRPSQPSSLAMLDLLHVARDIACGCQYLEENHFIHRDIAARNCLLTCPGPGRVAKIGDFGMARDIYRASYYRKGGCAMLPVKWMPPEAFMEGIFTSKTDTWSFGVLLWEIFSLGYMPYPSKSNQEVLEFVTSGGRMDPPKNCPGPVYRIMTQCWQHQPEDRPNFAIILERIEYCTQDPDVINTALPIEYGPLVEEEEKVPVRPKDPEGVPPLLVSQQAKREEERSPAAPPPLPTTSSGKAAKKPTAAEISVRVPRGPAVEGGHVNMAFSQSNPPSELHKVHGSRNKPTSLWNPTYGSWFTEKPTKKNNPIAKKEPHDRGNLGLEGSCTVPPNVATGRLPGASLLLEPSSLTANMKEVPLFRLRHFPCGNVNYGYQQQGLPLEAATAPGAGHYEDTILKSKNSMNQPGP
Tyrosine-protein kinase receptor UFO (Homo sapiens), sequence (P30530 whole entry): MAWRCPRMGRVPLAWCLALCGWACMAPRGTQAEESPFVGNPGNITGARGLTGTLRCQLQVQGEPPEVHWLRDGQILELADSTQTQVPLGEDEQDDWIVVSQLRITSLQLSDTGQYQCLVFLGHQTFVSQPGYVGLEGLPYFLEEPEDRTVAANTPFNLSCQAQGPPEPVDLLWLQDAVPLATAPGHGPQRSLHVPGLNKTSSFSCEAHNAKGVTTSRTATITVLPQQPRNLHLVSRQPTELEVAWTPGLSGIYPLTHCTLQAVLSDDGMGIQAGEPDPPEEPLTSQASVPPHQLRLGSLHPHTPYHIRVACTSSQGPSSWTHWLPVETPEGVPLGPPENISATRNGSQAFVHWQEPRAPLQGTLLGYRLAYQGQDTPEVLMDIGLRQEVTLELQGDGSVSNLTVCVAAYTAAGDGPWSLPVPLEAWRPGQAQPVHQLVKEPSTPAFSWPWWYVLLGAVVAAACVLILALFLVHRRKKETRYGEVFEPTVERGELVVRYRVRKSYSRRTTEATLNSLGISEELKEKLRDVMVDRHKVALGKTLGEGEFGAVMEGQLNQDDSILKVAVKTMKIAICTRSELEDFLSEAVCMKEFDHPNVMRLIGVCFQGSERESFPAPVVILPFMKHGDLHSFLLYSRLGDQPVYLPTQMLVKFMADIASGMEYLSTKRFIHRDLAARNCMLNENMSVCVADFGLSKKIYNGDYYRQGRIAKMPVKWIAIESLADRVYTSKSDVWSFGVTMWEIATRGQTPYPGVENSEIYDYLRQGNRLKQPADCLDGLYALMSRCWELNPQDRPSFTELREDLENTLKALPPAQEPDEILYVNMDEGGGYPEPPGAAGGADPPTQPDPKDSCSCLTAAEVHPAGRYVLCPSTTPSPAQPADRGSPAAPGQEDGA

SMILES	inhibition [1] [%]	inhibition [2] [%]	inhibition [3] [%]	inhibition [4] [%]	inhibition [5] [%]	inhibition [6] [%]	inhibition [7] [%]	inhibition [8] [%]	inhibition [9] [%]	inhibition [10] [%]	inhibition [11] [%]	inhibition [12] [%]	inhibition [13] [%]	inhibition [14] [%]	inhibition [15] [%]	inhibition [16] [%]	inhibition [17] [%]	inhibition [18] [%]	inhibition [19] [%]	inhibition [20] [%]
O=C(NCC1CC1)c1ccc(-c2cccc(C(=O)NC3CC3)c2)cc1	1.69	2.82	3.7	3.84	8.82	1.84	3.12	3.93	5.95	-3.58	-0.85	1.41	3.43	-3.65	3.29	0.45	3.3	1.12	1.69	1.29
CCc1ccc(Oc2nccc(-c3c(-c4ccc(F)cc4)ncn3C3CCNCC3)n2)cc1	3.78	1.61	2.53	5.79	6.61	1.79	2.02	2.69	5.01	-2.27	-3.44	2.31	4.68	5.07	6.03	2.72	2.5	-0.17	0.53	-0.21
CNC(=O)c1cncc(/C=C/c2c(C)cccc2C)c1	2.52	21.9	70.3	6.54	57.3	-3.56	-1.77	7.09	51.3	-0.01	3.27	-1.68	16.2	6.81	42.4	13.4	61.9	-1.07	7.27	5.83
CCc1cccc(CC)c1/C=C/c1cncc(C(=O)NC)c1	4.76	5.29	22.2	8.06	45.9	2.66	4.03	5.58	12.9	-2.3	-1.28	2.14	4.46	0.51	4.87	2.78	3.98	2.48	2.98	1.29
COc1cc(Nc2ncc3c(C)nc(-c4cccc(Oc5ccccc5)c4)n3n2)cc(OC)c1OC	3.35	4.25	2.77	2.33	3.84	1.5	12.7	2.57	0.57	0.02	4.22	0.63	4.56	0.46	4.17	1.26	1.89	1.08	1.57	4.01
C#Cc1cccc(Nc2ncnc3ccc(OCCCCNCCS(C)(=O)=O)cc23)c1	19.4	8.28	24.9	8.05	26.8	3.38	31.9	5.87	14.8	-8.14	-7.98	2.28	3.96	3.24	5.57	6.2	10.2	-3.76	1.2	3.24
COc1ccc(C2=C(N3CCc4ccccc43)C(=O)NC2=O)cc1	6.11	5.42	3.01	5.83	9.91	1.29	5.62	6.76	12.3	-5.65	-4.91	3.71	2.94	-1.14	5.15	6	5.72	1.91	0.84	7.99
O=C(Nc1n[nH]c2nc(-c3ccc(O)cc3)c(Br)cc12)C1CC1	87.7	22.1	67.1	22.8	72.6	23.9	72.3	7.68	25.7	-7.6	-7.01	4.29	15.4	3.85	13.4	3.18	11.1	-0.08	0.5	8.35
CCS(=O)(=O)c1ccc(OC)c(Nc2ncc(-c3ccccc3Cl)o2)c1	11.7	5.95	33.3	2.99	29.3	0.79	5.19	4.89	24.5	-0.86	1.78	2.51	15.7	-1.76	3.11	-0.35	5.66	2.72	2.31	1.15
COc1ccc2cc(-c3c(-c4ccncc4)nc(-c4ccc([S+](C)[O-])cc4C)n3C)ccc2c1 (stereo not drawn)	54.5	1.98	16	2.56	15.7	-0.66	2.15	5.58	12.1	1.01	1.82	-0.17	4.39	0.28	0.8	24.7	81.2	-0.17	0.66	-0.71
c1ccc(-c2n[nH]cc2-c2ccnc(-c3ccc(OCCN4CCOCC4)cc3)c2)nc1	1.83	13.5	57.1	18.2	70	-2.58	3.94	5.43	34.1	8.29	10.8	1.62	1.61	2.19	0.44	-5.63	-2.62	0.21	6.66	-3.84
COc1cc2ncn(-c3cc(OCc4ccccc4C(F)(F)F)c(C(C)=O)s3)c2cc1OC	4.77	3.33	4.29	5.34	10.7	2.65	3.72	6.5	10.4	-3.01	-1.92	3.79	4.29	4.87	2.58	-3.46	3.98	1.17	1.75	0.53
Cc1nnc(-c2ccc(C)c(-c3ccc(C(=O)NCc4ccc(Cl)cc4)cc3)c2)o1	3.98	3.1	5.29	-2.31	1.59	-1.04	0.41	-0.31	2.57	-5.93	-7.1	-0.28	0.7	2.05	1.64	2.2	6.8	-1.06	-4.02	3.38
COc1cccc(-n2cnc3c(N/N=C/c4ccncc4)ncnc32)c1	28.5	44.6	85.3	29	72.2	-1.9	-4.64	12.7	59.5	3.99	-2.08	-0.3	15.8	-0.75	16.1	0.43	15.2	-2.61	-2.79	1.91
Fc1ccc(-c2ncn(C3CCNCC3)c2-c2ccnc(Oc3ccc(F)c(F)c3)n2)cc1	1.7	1.79	2.98	-1.26	-1.29	-1	1.5	-1.34	0.3		-4.58	-1.88	-2.13	3.36	3.49	2.61	5.39	-4.19	-4.23	2.54
CS(=O)(=O)CCNCc1cc(-c2cc3c(Nc4ccc(OCc5cccc(F)c5)c(Cl)c4)ncnc3s2)cs1	4.55	2.36	4.31	3.45	6.21	2.96	4.5	2.95	6.38	-7.56	-6.81	2.61	5.05	3.9	7.31	1.27	5.98	-1.08	0.76	1.58
CN(C)CCOc1ccc(-c2cc(-c3ccc4c(c3)CCC4=NO)c(-c3ccncc3)o2)cc1	19.4	2.44	22.1	2.01	20.3	-1.95	-0.08	2.43	18.6	1.32	2.27	-0.19	6.21	-1.43	1.43	1.76	15	0.42	2.57	-2.53
Fc1ccc(-c2nc3n(c2-c2ccncc2)CCS3)cc1	2.55	3.68	5.02	-1.35	3.25	-0.77	0.29	0.16	4.56	-7.95	-3.95		-0.49	2.02	4.87	-1.54	4.07	-2.44	-3.5	7.37
C[C@@H](Oc1cc(-n2cnc3ccc(OCC4CCN(C)CC4)cc32)sc1C(N)=O)c1ccccc1Cl	9.89	2.53	11	5.81	14	8.57	24.5	8.53	12.4	-5.23	3.11	2.92	10.4	0.11	2.71	5.93	6.07	0	0.95	5.15
CCC(=O)Nc1ccc(C)c(-c2ccc(C(=O)NCC3CC3)cc2)c1	3.61	2.81	3.14	2.28	2.9	1.63	2.14	0.38	3.75	-4.46	-3.83	1.71	3.32	1.57	3.88	4.7	5.22	-0.35	0.22	2.98
Fc1ccc(-c2ncn(C3CCNCC3)c2-c2ccnc(Oc3ccc(Oc4ccccc4)cc3)n2)cc1	1.98	1.99	2.86	3.87	2.97	4.84	4.48	2.96	3.58	-7.4	-7.71	3.8	3.79	3.11	6.45	1.09	1.93	-2.01	0.33	0.47
CN(C)c1ccc2c(c1)/C(=C/Nc1ccc(S(N)(=O)=O)cc1)C(=O)N2	18.4	4.7	18.7	2.76	21.3	1.86	8.32	2.83	4.52	0.79	14.8	2.29	33.2	-8.96	1.7	0.1	2.14	-1.88	-0.24	2.3
NC(=O)c1ccc(Oc2nccc(-c3c(-c4ccc(F)cc4)ncn3C3CCNCC3)n2)cc1	2.27	3.97	3.32	4.17	2.89	4.85	4.45	2.35	3.64	-7.67	-8.36	3.48	3.04	5.3	7.95	3.36	6.07	-0.49	0.73	3.03
CN(C)CCCNc1nccc(-c2c(-c3ccc(F)cc3)nn3cc(C(F)(F)F)ccc23)n1	2.66	3.93	6.04	2.04	11.2	-2.64	-0.07	2.2	6.34	-2.11	3.68	-1.5	-0.77	-2.3	3.77	2.2	4.39	-3.09	-2.3	2.44
COc1ccc(-c2ccc3c(NC(=O)C4CC4)n[nH]c3n2)cc1	21.2	2.3	9.63	2.39	19.3	1.28	1.76	2.81	8.05	-1.95	-2.35	1.52	2.8	3.4	2.59	0.93	2.88	0.22	-0.23	0.42
CN1CCN(CCCNc2nc3ccc(Oc4ccc(NC(=O)Nc5cc(C(F)(F)F)ccc5F)cc4)cc3[nH]2)CC1	32	4.8	10.8	-0.51	13.6	-3.93	0.57	-0.15	15.4	0.85	27.5	-2.37	-2.3	-1.87	2.63	-0.99	1.35	-3.09	1.43	-0.95
NC(=O)c1cc(-c2ccc(F)cc2)cc(-c2ccncc2)c1N	4.82	4.33	5.14	2.42	6.04	1.8	4.91	1.26	5.07	-7.77	-4.61	2.33	4.55	7.08	7.6	3.05	5.71	0.21	-0.9	0.77
